Measured values published in PubChem BioAssay (NCI).
Compounds without any hit were thinned out: in the full panel of roughly 79,000, 15% have a hit. Activity calls are given as the source filed them. No stated cut-off is given here; in the data, active means growth inhibition above about 70%; inactive means the rest.

Key:
[1] = NCI Yeast Anticancer Drug Screen. Data for the rad52 strain (AID 147);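 further: 0% = growth of vehicle-treated control cultures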; details: S. cerevisiae rad52 mutant growth inhibition, hits give high values
How it was run: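 DNA repair-defective yeast; compound exposure; growth scored against vehicle controls.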

[2] = NCI Yeast Anticancer Drug Screen. Data for the rad50EPP+ strain (AID 151);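 further: 0% = growth of vehicle-treated control cultures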; details: S. cerevisiae rad50 mutant strain, hits give high values
How it was run: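 rad50EPP+ yeast treated with test compounds. Readout: growth vs vehicle control.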

[3] = NCI Yeast Anticancer Drug Screen. Data for the mgt1 strain (AID 153); details: S. cerevisiae mgt1 mutant growth inhibition, hits give high values
How it was run: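 Growth inhibition relative to vehicle controls was scored for the mgt1 yeast strain after compound exposure.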

[4] = NCI Yeast Anticancer Drug Screen. Data for the rad50 strain (AID 155);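 further: 0% = growth of vehicle-only cultures of the same strain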; details: S. cerevisiae rad50 strain growth inhibition, hits give high values
How it was run: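 Genetically altered yeast (DNA repair pathway); compound treatment; growth inhibition vs vehicle ctrl.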

[5] = NCI Yeast Anticancer Drug Screen. Data for the mec2-1 strain (AID 157); details: S. cerevisiae mec2-1 strain, hits give high values
How it was run: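 Growth inhibition is read against vehicle-treated controls after compound exposure of the mec2-1 yeast strain, which is defective in DNA damage repair or cell cycle control.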

[6] = NCI Yeast Anticancer Drug Screen. Data for the rad14 strain (AID 159);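 further: 0% = growth of vehicle-treated control cultures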; details: S. cerevisiae rad14 strain growth inhibition, hits give high values
How it was run: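 Test compounds were applied to a repair-deficient yeast strain. Its growth was then compared with that of cultures given vehicle alone, and inhibition was expressed relative to those controls.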

[7] = NCI Yeast Anticancer Drug Screen. Data for the sgs1 mgt1 strain (AID 161);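 further: 0% = growth of cultures given vehicle only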; details: S. cerevisiae sgs1 mgt1 strain, hits give high values
How it was run: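 Yeast cells carrying a defined DNA-repair defect were exposed to test compounds. Growth inhibition was measured relative to vehicle-treated controls.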

[8] = NCI Yeast Anticancer Drug Screen. Data for the CLN2oe strain (AID 163);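 further: 0% = growth of vehicle-only control cultures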; details: S. cerevisiae CLN2oe strain, hits give high values
How it was run: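 Compound-treated yeast; growth vs vehicle ctrl = % inhibition. Genetically altered strain (cell-cycle control).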

[9] = NCI Yeast Anticancer Drug Screen. Data for the cln2 rad14 strain (AID 165);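 further: 0% = growth equal to vehicle treated cultures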; details: S. cerevisiae cln2 rad14 strain, hits give high values
How it was run: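 Growth inhibition, relative to vehicle-treated controls, is the read-out. The test organism is a yeast strain with defined genetic alterations, cln2 rad14.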

[10] = NCI Yeast Anticancer Drug Screen. Data for the bub3 strain (AID 167); details: S. cerevisiae bub3 mutant strain, hits give high values
How it was run: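 Yeast carrying a defined mutation is treated with each compound, and growth is compared with that of vehicle-exposed cells to give inhibition.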

[11] = NCI Yeast Anticancer Drug Screen. Data for the wt2 strain (AID 169);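 further: 0% = growth of vehicle-treated yeast cultures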; details: S. cerevisiae wt2 strain growth inhibition, hits give high values
How it was run: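 Compound exposure of yeast; growth compared with vehicle controls; inhibition reported.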

[12] = NCI Yeast Anticancer Drug Screen. Data for the mlh1 strain (AID 171);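 further: 0% = growth of vehicle-treated control cultures of the same strain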; details: S. cerevisiae mlh1 strain growth inhibition, hits give high values
How it was run: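 Compounds are applied to a genetically altered yeast strain, and its growth is compared with that of vehicle-treated cultures to give percent inhibition.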

[13] = NCI Yeast Anticancer Drug Screen. Data for the sgs1 strain (AID 173);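 further: 0% = growth of vehicle-only control cultures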; details: S. cerevisiae sgs1 mutant, hits give high values
How it was run: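 Compounds applied to genetically altered yeast; growth compared with vehicle-treated cultures to give % inhibition.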

[14] = NCI Yeast Anticancer Drug Screen. Data for the mlh1 rad18 strain (AID 175); details: S. cerevisiae mlh1 rad18 strain growth inhibition, hits give high values
How it was run: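 Cells of a genetically altered yeast strain, deficient in DNA damage repair, were treated with compound. Their growth was then compared with that of vehicle-treated cultures to give inhibition.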

[15] = NCI Yeast Anticancer Drug Screen. Data for the rad18 strain (AID 177); details: S. cerevisiae rad18 mutant growth inhibition, hits give high values
How it was run: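 Compounds are applied to a repair-deficient yeast strain, and growth is compared with that of vehicle-treated cultures to give percent inhibition.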

[16] = NCI Yeast Anticancer Drug Screen. Data for the wt1 strain (AID 149);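 further: 0% = growth of vehicle-treated wt1 cultures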; details: S. cerevisiae wt1 strain (SPY 50644) growth inhibition, hits give high values
How it was run: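 wt1 yeast, compound-treated; % growth inhibition vs vehicle control.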

[17] = at 5.0 µM (retest, dose inferred, filed as 0.5)
[18] = at 50.0 µM (retest, dose inferred, filed as 5.0)

Measured: growth inhibition

C=C(C)[C@@H]1CCc2c(O)c(O)c(=O)cc(C)c2C1
active: [1]; at 33.0 µM 77% | [1]; at 100.0 µM 98% | [2]; at 100.0 µM 98% | [3]; at 33.0 µM 90% | [3]; at 100.0 µM 98% | [4]; at 33.0 µM 80% | [4]; [18] 97% | [4]; at 50.0 µM 91.6% | [4]; at 100.0 µM 98% | [5]; [18] 99% | [5]; at 50.0 µM 93% | [5]; at 100.0 µM 98% | [6]; at 33.0 µM 85% | [6]; at 100.0 µM 99% | [7]; [18] 99% | [7]; at 50.0 µM 92.8% | [8]; at 33.0 µM 90% | [8]; at 100.0 µM 99% | [9]; [18] 93% | [9]; at 50.0 µM 91.3% | [10]; at 33.0 µM 82% | [10]; [18] 96% | [10]; at 50.0 µM 92.2% | [10]; at 100.0 µM 98% | [11]; at 33.0 µM 91% | [11]; at 100.0 µM 97% | [12]; at 33.0 µM 85% | [12]; at 100.0 µM 99% | [13]; at 33.0 µM 81% | [13]; at 100.0 µM 98% | [14]; [18] 96% | [14]; at 50.0 µM 92.2% | [15]; at 33.0 µM 76% | [15]; at 100.0 µM 98%
inactive: [1]; at 1.2 µM 0% | [1]; at 3.7 µM 21% | [1]; at 11.0 µM 38% | [2]; at 1.2 µM -3% | [2]; at 3.7 µM 8% | [2]; at 11.0 µM 39% | [2]; at 33.0 µM 68% | [3]; at 1.2 µM 10% | [3]; at 3.7 µM 26% | [3]; at 11.0 µM 41% | [4]; at 1.2 µM -10% | [4]; at 3.7 µM 11% | [4]; [17] 41% | [4]; at 11.0 µM 37% | [5]; at 1.2 µM 2% | [5]; at 3.7 µM 22% | [5]; [17] 41% | [5]; at 11.0 µM 32% | [5]; at 33.0 µM 61% | [6]; at 1.2 µM -30% | [6]; at 3.7 µM -14% | [6]; at 11.0 µM 37% | [7]; [17] 46% | [8]; at 1.2 µM 2% | [8]; at 3.7 µM 20% | [8]; at 11.0 µM 33% | [9]; [17] 3% | [10]; at 1.2 µM 8% | [10]; at 3.7 µM 23% | [10]; [17] 52% | [10]; at 11.0 µM 43% | [11]; at 1.2 µM -69% | [11]; at 3.7 µM -31% | [11]; at 11.0 µM -27% | [12]; at 1.2 µM 25% | [12]; at 3.7 µM 36% | [12]; at 11.0 µM 55% | [13]; at 1.2 µM 1% | [13]; at 3.7 µM 24% | [13]; at 11.0 µM 50% | [14]; [17] 57% | [15]; at 1.2 µM 1% | [15]; at 3.7 µM 34% | [15]; at 11.0 µM 48%

Cc1cc(OCc2ccccc2)ccc1[N+](=O)[O-]
inactive: [1]; at 1.2 µM 20% | [1]; at 3.7 µM 22% | [1]; at 11.0 µM 21% | [1]; at 33.0 µM 44% | [1]; at 100.0 µM 69% | [16]; at 1.2 µM 23% | [16]; at 3.7 µM -10% | [16]; at 11.0 µM 21% | [16]; at 33.0 µM 32% | [16]; at 100.0 µM 60% | [2]; at 1.2 µM -2% | [2]; at 3.7 µM -2% | [2]; at 11.0 µM 5% | [2]; at 33.0 µM 57% | [4]; at 1.2 µM 11% | [4]; at 3.7 µM 34% | [4]; [17] 50% | [4]; at 11.0 µM 29% | [4]; at 33.0 µM 31% | [4]; at 50.0 µM 37.2% | [4]; at 100.0 µM 50% | [5]; at 1.2 µM 2% | [5]; at 3.7 µM 15% | [5]; [17] 51% | [5]; at 11.0 µM 10% | [5]; at 33.0 µM 22% | [5]; at 50.0 µM 26.9% | [7]; [17] -5% | [8]; at 1.2 µM 9% | [8]; at 3.7 µM 23% | [8]; at 11.0 µM 11% | [8]; at 33.0 µM 32% | [9]; [17] 40% | [9]; at 50.0 µM 44.1% | [10]; at 1.2 µM -16% | [10]; at 3.7 µM -11% | [10]; [17] 33% | [10]; at 11.0 µM -5% | [10]; at 33.0 µM 12% | [10]; at 50.0 µM 55.6% | [10]; at 100.0 µM 51% | [11]; at 1.2 µM -11% | [11]; at 3.7 µM -11% | [11]; at 11.0 µM -7% | [11]; at 33.0 µM 9% | [11]; at 100.0 µM 47% | [12]; at 1.2 µM 21% | [12]; at 3.7 µM 15% | [12]; at 11.0 µM 3% | [12]; at 33.0 µM 16% | [13]; at 1.2 µM 11% | [13]; at 3.7 µM 16% | [13]; at 11.0 µM 6% | [13]; at 33.0 µM 38% | [14]; [17] 42% | [14]; at 50.0 µM 18.1% | [15]; at 1.2 µM -15% | [15]; at 3.7 µM -14% | [15]; at 11.0 µM -14% | [15]; at 33.0 µM 22% | [15]; at 100.0 µM 66%
active: [2]; at 100.0 µM 75% | [4]; [18] 85% | [5]; [18] 85% | [5]; at 100.0 µM 78% | [7]; [18] 88% | [7]; at 50.0 µM 74.6% | [8]; at 100.0 µM 71% | [9]; [18] 93% | [10]; [18] 95% | [12]; at 100.0 µM 82% | [13]; at 100.0 µM 88% | [14]; [18] 84%

Cc1ccc(Nc2c3c(c(C#N)c4nc5ccccc5n24)CCCC3)cc1
inactive: [1]; at 1.2 µM 6% | [1]; at 3.7 µM 21% | [1]; at 11.0 µM 24% | [16]; at 1.2 µM 7% | [16]; at 3.7 µM 26% | [16]; at 11.0 µM 23% | [16]; at 33.0 µM 40% | [16]; at 100.0 µM 59% | [4]; at 1.2 µM 1% | [4]; at 3.7 µM 32% | [4]; [17] 31% | [4]; at 11.0 µM 23% | [4]; at 50.0 µM 63.3% | [5]; at 1.2 µM -15% | [5]; at 3.7 µM 15% | [5]; [17] 12% | [5]; at 11.0 µM 11% | [5]; at 33.0 µM 65% | [5]; [18] 58% | [5]; at 50.0 µM 66% | [6]; at 1.2 µM 1% | [6]; at 3.7 µM 10% | [6]; at 11.0 µM 10% | [6]; at 33.0 µM 25%
active: [1]; at 33.0 µM 70% | [1]; at 100.0 µM 72% | [4]; at 33.0 µM 71% | [4]; [18] 74% | [4]; at 100.0 µM 70% | [5]; at 100.0 µM 73%
